Test results: the supplement of paper PMC10849652
About 8,800 targets were measured; listed, in parts, are those with a hit and a random draw of the rest. About 0.5% of all pairs of compound and target were hits.

compound: C#Cc1cccc(Nc2ncnc3cc(OCCOC)c(OCCOC)cc23)c1 [erlotinib]; test: log2 fold change, soluble protein after heating vs DMSO (PISA); higher = thermal stabilisation; K562 lysate, 10 uM; active = over 0.2 and 3.5 SD of the protein, either way, in both replicates (recomputed)
Procedure, shortened: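 Thermal stability, expressed as log-two fold change relative to solvent controls, is given from duplicates. Crude K562 extract in PBS pH 7.4 with 1 mM MgCl2, at 1 mg/mL protein, was treated with 10 μM compound for 30 min and heated in aliquots for 3 min across 48°C-58°C. After pooling, adjustment to 0.5% NP-40 at 4°C and centrifugation at 21,000xg for 90 min, supernatant protein was measured by TMTpro 16plex LC-MS/MS with channel sums equalised.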

UniProt Q5XPI4, sequence (Q5XPI4 whole entry, looked up): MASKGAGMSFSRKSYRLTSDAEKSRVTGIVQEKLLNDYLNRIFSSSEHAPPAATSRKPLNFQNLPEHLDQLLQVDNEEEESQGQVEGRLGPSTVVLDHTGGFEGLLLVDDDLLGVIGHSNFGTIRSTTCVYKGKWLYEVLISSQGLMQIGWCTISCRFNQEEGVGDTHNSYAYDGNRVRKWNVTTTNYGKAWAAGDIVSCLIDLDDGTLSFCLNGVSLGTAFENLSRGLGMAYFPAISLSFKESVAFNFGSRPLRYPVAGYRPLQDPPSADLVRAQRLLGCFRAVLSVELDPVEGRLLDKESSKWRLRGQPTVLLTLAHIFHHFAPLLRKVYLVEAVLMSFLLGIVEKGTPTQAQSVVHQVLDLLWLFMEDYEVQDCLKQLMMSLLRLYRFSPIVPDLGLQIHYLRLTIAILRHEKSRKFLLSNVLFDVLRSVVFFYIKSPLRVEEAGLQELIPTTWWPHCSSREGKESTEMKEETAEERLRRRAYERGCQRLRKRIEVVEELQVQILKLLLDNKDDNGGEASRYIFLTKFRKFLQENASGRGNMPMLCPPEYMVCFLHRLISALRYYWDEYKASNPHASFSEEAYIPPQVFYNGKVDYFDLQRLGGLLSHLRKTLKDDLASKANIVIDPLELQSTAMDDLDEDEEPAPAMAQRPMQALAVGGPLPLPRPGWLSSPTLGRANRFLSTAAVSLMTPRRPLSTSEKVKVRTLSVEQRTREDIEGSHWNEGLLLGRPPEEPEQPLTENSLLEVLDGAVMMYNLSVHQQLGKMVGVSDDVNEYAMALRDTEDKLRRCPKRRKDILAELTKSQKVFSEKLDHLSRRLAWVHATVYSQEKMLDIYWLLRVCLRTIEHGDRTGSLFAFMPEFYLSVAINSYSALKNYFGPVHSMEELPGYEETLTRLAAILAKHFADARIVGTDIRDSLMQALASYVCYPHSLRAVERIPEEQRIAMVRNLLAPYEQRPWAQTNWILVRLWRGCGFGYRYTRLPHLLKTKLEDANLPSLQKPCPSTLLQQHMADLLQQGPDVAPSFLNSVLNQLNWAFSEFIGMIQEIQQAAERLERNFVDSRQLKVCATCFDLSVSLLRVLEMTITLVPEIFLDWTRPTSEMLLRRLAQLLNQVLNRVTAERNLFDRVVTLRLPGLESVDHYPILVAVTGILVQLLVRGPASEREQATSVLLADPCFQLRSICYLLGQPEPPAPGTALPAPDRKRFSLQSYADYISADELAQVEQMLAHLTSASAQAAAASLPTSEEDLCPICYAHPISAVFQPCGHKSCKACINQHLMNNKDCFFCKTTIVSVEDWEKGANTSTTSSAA
UniProt P31040, sequence (P31040 whole entry, looked up): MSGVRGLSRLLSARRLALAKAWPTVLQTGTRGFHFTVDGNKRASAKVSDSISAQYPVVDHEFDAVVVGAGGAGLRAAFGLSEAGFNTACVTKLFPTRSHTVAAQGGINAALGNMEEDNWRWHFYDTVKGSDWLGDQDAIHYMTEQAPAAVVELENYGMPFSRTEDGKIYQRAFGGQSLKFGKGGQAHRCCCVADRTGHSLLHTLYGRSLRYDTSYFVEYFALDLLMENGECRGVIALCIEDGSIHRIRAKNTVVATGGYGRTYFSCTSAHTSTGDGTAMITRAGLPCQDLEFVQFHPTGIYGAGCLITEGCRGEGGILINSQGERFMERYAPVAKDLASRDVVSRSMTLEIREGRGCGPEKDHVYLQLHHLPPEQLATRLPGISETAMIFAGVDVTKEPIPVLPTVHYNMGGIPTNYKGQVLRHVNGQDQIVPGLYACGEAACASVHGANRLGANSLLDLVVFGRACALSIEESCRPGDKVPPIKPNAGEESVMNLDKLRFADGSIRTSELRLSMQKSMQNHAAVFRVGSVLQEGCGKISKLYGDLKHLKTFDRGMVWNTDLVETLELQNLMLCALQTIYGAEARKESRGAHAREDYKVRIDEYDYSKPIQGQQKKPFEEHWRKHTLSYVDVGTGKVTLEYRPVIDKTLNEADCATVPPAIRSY
UniProt P31949, sequence (P31949 whole entry, looked up): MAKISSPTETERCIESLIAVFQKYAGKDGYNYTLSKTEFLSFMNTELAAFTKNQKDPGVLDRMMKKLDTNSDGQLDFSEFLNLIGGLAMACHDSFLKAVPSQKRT
UniProt Q9NR31, sequence (Q9NR31 whole entry, looked up): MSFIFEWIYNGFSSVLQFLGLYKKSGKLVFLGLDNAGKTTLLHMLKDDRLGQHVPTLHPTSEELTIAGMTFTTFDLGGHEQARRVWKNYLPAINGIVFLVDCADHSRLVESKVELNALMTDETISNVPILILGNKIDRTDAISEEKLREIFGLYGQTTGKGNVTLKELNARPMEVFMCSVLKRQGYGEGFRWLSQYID
UniProt Q8TBN0, sequence (Q8TBN0 whole entry, looked up): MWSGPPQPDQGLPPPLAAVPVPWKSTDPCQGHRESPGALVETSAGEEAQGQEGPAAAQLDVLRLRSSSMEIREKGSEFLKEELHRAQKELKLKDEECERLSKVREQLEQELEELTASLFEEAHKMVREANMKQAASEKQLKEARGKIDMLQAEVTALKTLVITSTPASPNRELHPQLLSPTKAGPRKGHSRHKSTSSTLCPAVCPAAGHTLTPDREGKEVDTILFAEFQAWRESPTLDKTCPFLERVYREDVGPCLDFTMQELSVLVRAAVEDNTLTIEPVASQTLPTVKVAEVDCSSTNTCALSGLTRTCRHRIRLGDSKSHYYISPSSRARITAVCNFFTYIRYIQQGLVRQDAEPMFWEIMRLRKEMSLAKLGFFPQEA
UniProt O15027, sequence (O15027 whole entry, looked up): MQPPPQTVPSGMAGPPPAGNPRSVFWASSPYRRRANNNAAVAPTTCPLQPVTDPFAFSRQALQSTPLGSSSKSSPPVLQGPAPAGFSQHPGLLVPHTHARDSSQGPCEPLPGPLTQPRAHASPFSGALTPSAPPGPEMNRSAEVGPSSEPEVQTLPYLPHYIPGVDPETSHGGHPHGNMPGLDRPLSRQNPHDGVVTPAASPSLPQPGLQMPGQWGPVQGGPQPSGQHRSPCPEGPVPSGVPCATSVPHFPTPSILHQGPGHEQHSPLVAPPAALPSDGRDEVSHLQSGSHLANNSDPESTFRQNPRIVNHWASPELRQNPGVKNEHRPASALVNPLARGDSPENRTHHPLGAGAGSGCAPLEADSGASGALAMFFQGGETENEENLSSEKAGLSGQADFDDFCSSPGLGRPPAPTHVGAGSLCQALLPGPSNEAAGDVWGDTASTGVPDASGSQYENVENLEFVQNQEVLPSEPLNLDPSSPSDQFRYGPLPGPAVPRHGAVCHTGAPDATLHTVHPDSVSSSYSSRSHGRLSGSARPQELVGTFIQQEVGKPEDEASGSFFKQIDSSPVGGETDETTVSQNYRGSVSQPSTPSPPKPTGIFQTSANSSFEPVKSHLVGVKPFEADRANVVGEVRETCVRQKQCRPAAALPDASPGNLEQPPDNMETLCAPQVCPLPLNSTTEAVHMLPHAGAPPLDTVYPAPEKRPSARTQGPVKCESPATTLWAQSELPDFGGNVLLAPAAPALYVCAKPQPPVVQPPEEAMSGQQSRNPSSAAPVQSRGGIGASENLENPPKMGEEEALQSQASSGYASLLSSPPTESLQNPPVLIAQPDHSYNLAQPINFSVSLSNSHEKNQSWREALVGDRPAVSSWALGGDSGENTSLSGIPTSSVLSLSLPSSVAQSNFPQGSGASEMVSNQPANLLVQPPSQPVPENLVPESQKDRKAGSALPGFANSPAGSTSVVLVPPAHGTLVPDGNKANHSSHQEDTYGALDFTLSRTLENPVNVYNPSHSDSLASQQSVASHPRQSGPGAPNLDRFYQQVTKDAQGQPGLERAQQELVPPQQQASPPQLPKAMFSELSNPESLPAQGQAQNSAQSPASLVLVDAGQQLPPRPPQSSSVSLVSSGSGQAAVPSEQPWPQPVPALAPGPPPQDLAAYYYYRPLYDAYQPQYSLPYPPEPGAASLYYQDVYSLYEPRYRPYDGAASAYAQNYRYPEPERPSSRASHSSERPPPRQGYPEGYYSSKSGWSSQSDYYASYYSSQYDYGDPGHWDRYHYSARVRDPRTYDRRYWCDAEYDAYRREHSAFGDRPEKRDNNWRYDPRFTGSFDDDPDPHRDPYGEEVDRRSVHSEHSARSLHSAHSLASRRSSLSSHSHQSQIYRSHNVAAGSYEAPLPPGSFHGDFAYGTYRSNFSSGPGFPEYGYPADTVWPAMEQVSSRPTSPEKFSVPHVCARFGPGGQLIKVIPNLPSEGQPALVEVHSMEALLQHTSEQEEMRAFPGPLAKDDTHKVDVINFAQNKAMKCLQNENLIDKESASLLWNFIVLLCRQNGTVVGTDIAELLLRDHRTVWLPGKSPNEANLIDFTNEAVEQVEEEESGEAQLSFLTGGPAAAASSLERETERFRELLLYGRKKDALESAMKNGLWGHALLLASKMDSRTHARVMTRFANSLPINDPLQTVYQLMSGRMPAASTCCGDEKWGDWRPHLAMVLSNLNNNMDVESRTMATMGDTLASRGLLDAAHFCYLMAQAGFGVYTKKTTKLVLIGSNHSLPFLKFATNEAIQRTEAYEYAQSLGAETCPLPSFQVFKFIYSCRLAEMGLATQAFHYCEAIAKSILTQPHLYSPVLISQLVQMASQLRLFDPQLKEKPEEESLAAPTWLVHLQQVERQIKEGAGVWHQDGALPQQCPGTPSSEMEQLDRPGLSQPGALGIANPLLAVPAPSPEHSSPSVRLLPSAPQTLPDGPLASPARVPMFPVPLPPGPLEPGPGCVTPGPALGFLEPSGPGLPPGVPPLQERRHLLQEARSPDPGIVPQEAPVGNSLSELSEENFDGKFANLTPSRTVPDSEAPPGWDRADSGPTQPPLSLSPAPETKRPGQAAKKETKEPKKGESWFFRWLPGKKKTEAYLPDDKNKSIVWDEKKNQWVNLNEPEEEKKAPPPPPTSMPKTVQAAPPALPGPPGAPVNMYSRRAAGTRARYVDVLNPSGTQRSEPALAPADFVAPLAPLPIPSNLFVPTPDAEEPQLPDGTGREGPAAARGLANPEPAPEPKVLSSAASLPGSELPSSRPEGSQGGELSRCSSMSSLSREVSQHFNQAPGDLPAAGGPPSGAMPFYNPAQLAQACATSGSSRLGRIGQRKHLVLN

log2 fold change, inactive:
RDX (UniProt P35241) -0.013
RINT1 (UniProt Q6NUQ1) 0.056
RAB6D (UniProt Q53S08) 0.027
RAD50 isoform 2 (UniProt Q92878) -0.009
RBBP8 isoform 2 (UniProt Q99708) 0.073
R3HCC1 (UniProt Q9Y3T6) -0.015
RHAG (UniProt Q02094) 0.017
SDHA (UniProt P31040) 0.001
SCAF1 (UniProt Q9H7N4) 0.016
SEC61G (UniProt P60059) 0.065
SEC24D isoform 2 (UniProt O94855) 0.016
SCD (UniProt O00767) 0.075
SAR1A (UniProt Q9NR31) -0.268
SEC13 isoform 3 (UniProt P55735) 0.032
SERINC3 (UniProt Q13530) 0.068
RFC4 (UniProt P35249) 0.006
RCOR3 isoform 3 (UniProt Q9P2K3) -0.033
S100A11 (UniProt P31949) 0.02
RRM1 (UniProt P23921) 0.018
RNF123 (UniProt Q5XPI4) 0.058
RAB3IL1 (UniProt Q8TBN0) -0.026
RRAGA (UniProt Q7L523) -0.022
RMC1 (UniProt Q96DM3) 0.015
RAF1 isoform 2 (UniProt P04049) -0.011
SEC16A isoform 5 (UniProt O15027) 0.006
SAMHD1 (UniProt Q9Y3Z3) 0.035
RHOA (UniProt P61586) 0.001
RNF168 (UniProt Q8IYW5) -0.018
RAE1 (UniProt P78406) 0.045
REEP5 (UniProt Q00765) 0.017
RAP1GAP isoform 4 (UniProt P47736) 0.087
RFC2 (UniProt P35250) -0.004
SEC62 (UniProt Q99442) -0.046
